# According to PubChem BioAssay (Tox21):
# Unmarked numbers belong to inactive results. Records with an inconclusive call do not appear. A call without a number means that no potency is given here. The source made the active and inactive calls. Unless noted, the call rests on the fitted dose curve; in most records, active means well fitted curve in the direction sought with a large enough effect in the repeat runs; inconclusive means weak or mixed curves; inactive means no such curve, though single readings can be large; an effect the other way counts as inactive or inconclusive.
# Tests used:
# [1] = biological target: Progesterone receptor (Homo sapiens) (UniProt P06401); experiment: qHTS assay to identify small molecule agonists of the progesterone receptor (PR) signaling pathway (AID 1346784; calls by dose curve; further: nearly all actives have a fitted effect of over 30% in size)
# Chain of Progesterone receptor (Homo sapiens) (P06401 whole entry, looked up): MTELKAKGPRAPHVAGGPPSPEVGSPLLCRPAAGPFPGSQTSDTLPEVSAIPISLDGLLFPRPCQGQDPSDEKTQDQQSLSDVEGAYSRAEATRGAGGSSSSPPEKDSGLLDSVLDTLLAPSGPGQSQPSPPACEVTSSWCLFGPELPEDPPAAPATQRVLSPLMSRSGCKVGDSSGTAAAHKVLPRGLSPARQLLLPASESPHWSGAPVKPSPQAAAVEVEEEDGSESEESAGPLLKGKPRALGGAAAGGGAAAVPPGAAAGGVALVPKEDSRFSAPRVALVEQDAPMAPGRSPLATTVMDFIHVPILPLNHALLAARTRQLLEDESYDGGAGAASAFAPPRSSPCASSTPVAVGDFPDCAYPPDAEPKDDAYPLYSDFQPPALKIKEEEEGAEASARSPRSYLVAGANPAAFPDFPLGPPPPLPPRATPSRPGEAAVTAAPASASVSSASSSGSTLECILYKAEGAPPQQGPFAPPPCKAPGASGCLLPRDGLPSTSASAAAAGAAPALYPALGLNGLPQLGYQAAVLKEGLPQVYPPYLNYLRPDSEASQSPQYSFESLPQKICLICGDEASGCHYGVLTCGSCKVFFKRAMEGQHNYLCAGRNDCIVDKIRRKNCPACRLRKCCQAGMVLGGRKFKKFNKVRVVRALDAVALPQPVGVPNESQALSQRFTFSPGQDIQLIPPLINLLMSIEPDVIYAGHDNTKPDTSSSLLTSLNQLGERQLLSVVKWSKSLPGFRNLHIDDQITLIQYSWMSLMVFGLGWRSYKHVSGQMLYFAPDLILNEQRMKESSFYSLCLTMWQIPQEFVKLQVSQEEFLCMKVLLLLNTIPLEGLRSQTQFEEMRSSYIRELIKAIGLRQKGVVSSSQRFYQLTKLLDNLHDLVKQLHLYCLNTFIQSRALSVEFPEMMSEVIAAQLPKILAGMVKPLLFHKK
# Summary of the method: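 Agonist qHTS: compounds pinned onto 3,000 PR-UAS-bla HEK 293T cells per well in charcoal-stripped serum medium, 16hr at 37C, then beta-lactamase activity measured by LiveBLAzer FRET fluorescence after 2 hours at room temperature.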
# [2] = qHTS assay to identify small molecule antagonists of the progesterone receptor (PR) signaling pathway - cell viability counter screen (AID 1346798); further: nearly all actives have a fitted effect of over 50% in size; further: potency means the concentration at half of the fitted maximal effect; on activity change, negative = cytotoxicity: series mostly up to about 92 µM
# Summary of the method: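 Cytotoxicity read as CellTiter-Glo luminescence (30 min, room temperature) in the same wells as the beta-lactamase readout. HEK293T PR-UAS-bla cells in charcoal-stripped 2% FBS received compound and R5020, then 16 h at 37C, 5% CO2.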
# [3] = qHTS assay to identify small molecule agonists of the progesterone receptor (PR) signaling pathway - cell viability counter screen (AID 1346799; calls by dose curve; further: nearly all actives have a fitted effect of over 45% in size; further: potency means the concentration at half of the fitted maximal effect)
# Summary of the method: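 Cytotoxicity measured by CellTiter-Glo luminescence (30 min, RT) in the same wells as the PR beta-lactamase agonist read. Those HEK293T cells had 16 h compound treatment at 37 C in 2% charcoal-stripped FBS medium.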
# [4] = qHTS assay to identify small molecule antagonists of the TGF-beta/Smad signaling pathway - cell viability counter screen (AID 1346824); further: nearly all actives have a fitted effect of over 50% in size
# Summary of the method: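 SBE-bla HEK 293T cells, incubated overnight, then compound plus 0.25 ng/mL TGF-beta1 (stock added) for 5 hr at 37 C. Viability was read in the same wells by CellTiter-Glo luminescence after 30 min at room temperature.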
# [5] = qHTS assay to identify small molecule agonists of the TGF-beta/Smad signaling pathway - cell viability counter screen (AID 1346829); further: top concentration of the series differs between compounds; nearly all actives have a fitted effect of over 45% in size
# Summary of the method: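 HEK 293T SBE-bla line, 5 hr compound exposure at 37 C, multiplexed CellTiter-Glo viability read by luminescence.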
# [6] = qHTS assay to identify small molecule agonists of the TGF-beta/Smad signaling pathway (AID 1346859; active means well fitted activation curve with a large enough effect in the signal ratio in the repeat runs, not every such curve was filed as active; the % refers to the signal ratio; further: series mostly up to about 77 µM)
# Summary of the method: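 Fluorescence (ex 405 nm; em 460 and 530 nm) was read 2 h after LiveBLAzer FRET substrate at RT. The preceding compound treatment of overnight-plated SBE-bla HEK293T cells lasted 5 h at 37 C.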
# [7] = biological target: Thyrotropin-releasing hormone receptor (Homo sapiens) (UniProt P34981); experiment: qHTS assay to identify small molecule antagonists of the thyrotropin-releasing hormone receptor (TRHR) signaling pathway (AID 1346877; active means well fitted inhibition curve with a large enough effect in the repeat runs, not every such curve was filed as active; further: series mostly up to about 51 µM)
# Chain of Thyrotropin-releasing hormone receptor (Homo sapiens) (P34981 whole entry, looked up): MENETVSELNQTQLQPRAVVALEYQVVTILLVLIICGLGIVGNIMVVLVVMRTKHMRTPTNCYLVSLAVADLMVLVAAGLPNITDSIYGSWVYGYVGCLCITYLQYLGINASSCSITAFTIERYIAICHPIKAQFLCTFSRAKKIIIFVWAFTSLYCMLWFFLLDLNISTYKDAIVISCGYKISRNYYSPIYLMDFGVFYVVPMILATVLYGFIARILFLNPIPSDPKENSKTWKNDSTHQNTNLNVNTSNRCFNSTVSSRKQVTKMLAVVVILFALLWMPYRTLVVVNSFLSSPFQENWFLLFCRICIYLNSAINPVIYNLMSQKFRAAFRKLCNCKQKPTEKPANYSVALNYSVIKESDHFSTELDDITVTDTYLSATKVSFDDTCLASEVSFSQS
# Summary of the method: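 Following an 18 h incubation at 37 °C and a 2 h calcium dye load, TRHR-HEK293 cells were exposed to compound (5 min, room temperature) and challenged with TRH, 1 nM final.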
# [8] = biological target: Thyrotropin-releasing hormone receptor (Homo sapiens) (UniProt P34981); experiment: qHTS assay to identify small molecule agonists of the thyrotropin-releasing hormone receptor (TRHR) signaling pathway (AID 1346891; calls by dose curve; further: series mostly up to about 58 µM)
# Summary of the method: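 Agonist-mode intracellular calcium readout: kinetic fluorescence over 3 min at 1 s intervals after compound addition to TRHR-HEK293 cells (18 h seeded, 2 h dye-loaded at 37 C). Fifteen concentrations, triplicates.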
# [9] = Human pregnane X receptor (PXR) small molecule agonists, qHTS cell viability counter screen (AID 1346977); further: nearly all actives have a fitted effect of over 50% in size; further: potency means the concentration at half of the fitted maximal effect
# Summary of the method: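 Same-well viability read: CellTiter-Fluor added after 23 hr compound exposure, fluorescence measured 1 hr later. Cells were PXR-Luc HepG2 seeded at 2,000/well in 5% charcoal-stripped FBS medium, rested 5 hr before dosing at 37 C.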
# [10] = biological target: Progesterone receptor (Homo sapiens) (UniProt P06401); experiment: qHTS assay to identify small molecule antagonists of the progesterone receptor (PR) signaling pathway (AID 1346795; active means well fitted inhibition curve with a large enough effect in the signal ratio in the repeat runs, not every such curve was filed as active; the % refers to the signal ratio; further: potency means the concentration at half of the fitted maximal effect)
# Summary of the method: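 Antagonist mode with agonist R5020 at 1 nM final and 16 hr incubation at 37C. Reporter was beta-lactamase driven by UAS in HEK293T (PR-UAS-bla), 2% charcoal-stripped serum; signal from LiveBLAzer FRET substrate, 2 hr at room temperature.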
smiles,measurement,setting,value
CCNc1cc(O)ccc1C,Potency,[1],inactive
same,Potency,[2],inactive
same,Potency,[3],inactive
same,Potency,[4],inactive
same,outcome,[5],inactive
same,Potency,[6],inactive
same,outcome,[7],inactive
same,Potency,[8],inactive
same,Potency,[9],inactive
C/C(=C(\CCOP(=O)(O)O)SC(=O)c1ccccc1)N(C=O)Cc1cnc(C)nc1N,activation,[1],-0.857% [at 8.39 µM]
same,"activity change, negative = cytotoxicity",[2],9.64% [at 8.39 µM]
same,"activity change, negative = cytotoxicity",[3],-10.4% [at 8.39 µM]
same,"viability change, negative = cytotoxic",[4],4.01% [at 6.97 µM]
same,"activity change, negative = cytotoxicity",[5],0.402% [at 6.97 µM]
same,activation,[6],2.27% [at 6.97 µM]
same,"activity, negative = inhibition",[7],-3.24% [at 4.65 µM]
same,activation,[8],-0.266% [at 5.23 µM]
same,"activity change, negative = cytotoxicity",[9],10.5% [at 8.39 µM]
CCCCCCCN,Potency,[1],inactive
same,Potency,[2],inactive
same,Potency,[3],inactive
same,Potency,[4],inactive
same,outcome,[5],inactive
same,Potency,[6],inactive
same,outcome,[7],inactive
same,Potency,[8],inactive
same,Potency,[9],inactive
COc1cc2nc(N(C)CCCNC(=O)C3CCCO3)nc(N)c2cc1OC (centres undefined),Potency,[1],inactive
same,Potency,[10],inactive
same,Potency,[4],inactive
same,outcome,[5],inactive
same,Potency,[6],inactive
same,outcome,[7],inactive
same,Potency,[8],inactive
Cc1ccccc1S(=O)(=O)O,Potency,[1],inactive
same,Potency,[2],inactive
same,Potency,[3],inactive
same,Potency,[4],inactive
same,outcome,[5],inactive
same,Potency,[6],inactive
same,outcome,[7],inactive
same,Potency,[8],inactive
same,Potency,[9],inactive
NCc1ccccc1Sc1ccccc1CO,Potency,[1],inactive
same,Potency,[2],inactive
same,Potency,[3],inactive
same,Potency,[4],inactive
same,outcome,[5],inactive
same,Potency,[6],inactive
same,outcome,[7],inactive
same,Potency,[8],inactive
same,Potency,[9],inactive
CN(C)CCOC(c1ccccc1)c1ccc(Br)cc1 (centres undefined),Potency,[1],inactive
same,Potency,[2],13.3 µM (active)
same,Potency,[3],16.8 µM (active)
same,Potency,[4],inactive
same,outcome,[5],inactive
same,Potency,[6],inactive
same,outcome,[7],inactive
same,Potency,[8],inactive
O=C1c2ccccc2S(=O)(=O)N1CCCCN1CCN(c2ncccn2)CC1,Potency,[1],inactive
same,Potency,[2],inactive
same,Potency,[3],inactive
same,Potency,[4],inactive
same,outcome,[5],inactive
same,Potency,[6],inactive
same,outcome,[7],inactive
same,Potency,[8],inactive
same,Potency,[9],inactive
COc1cc2c(cc1OC)C(C(C(=O)N(CCc1ccc(OC)c(OC)c1OC)CCc1ccc(OC)c(OC)c1OC)c1ccccc1)=NCC2 (centres undefined),Potency,[1],inactive
same,Potency,[10],inactive
same,Potency,[4],inactive
same,Potency,[6],inactive
same,Potency,[8],inactive
COc1cccc(N(C)C(=S)Oc2ccc3c(c2)CCCC3)n1,Potency,[1],inactive
same,Potency,[2],inactive
same,Potency,[3],inactive
same,Potency,[4],inactive
same,outcome,[5],inactive
same,Potency,[6],inactive
same,outcome,[7],inactive
same,Potency,[8],inactive
same,Potency,[9],inactive
CC(C)OC(=O)C(C)N(C(=O)c1ccccc1)c1ccc(F)c(Cl)c1 (centres undefined),Potency,[1],inactive
same,Potency,[10],24.3 µM (active)
same,Potency,[4],inactive
same,outcome,[5],inactive
same,Potency,[6],inactive
same,outcome,[7],inactive
NCC(=O)O,activation,[1],-0.192% [at 19 µM]
same,"activity change, negative = cytotoxicity",[2],-3.8% [at 18.9 µM]
same,"activity change, negative = cytotoxicity",[3],27.9% [at 19 µM]
same,"viability change, negative = cytotoxic",[4],-5.27% [at 15.8 µM]
same,"activity change, negative = cytotoxicity",[5],0.104% [at 15.8 µM]
same,activation,[6],-0.809% [at 15.8 µM]
same,"activity, negative = inhibition",[7],-3.84% [at 10.5 µM]
same,activation,[8],-0.0833% [at 11.8 µM]
same,"activity change, negative = cytotoxicity",[9],14.5% [at 19 µM]
CCOC(=O)C(=O)CCc1ccccc1,Potency,[1],inactive
same,Potency,[2],inactive
same,Potency,[3],inactive
same,Potency,[4],inactive
same,outcome,[5],inactive
same,Potency,[6],inactive
same,outcome,[7],inactive
same,Potency,[8],inactive
same,Potency,[9],inactive
CC(C)Cc1ccc(C(C)C(=O)OCc2ccccn2)cc1 (centres undefined),Potency,[1],inactive
same,Potency,[2],inactive
same,Potency,[3],inactive
same,Potency,[4],inactive
same,outcome,[5],inactive
same,Potency,[6],inactive
same,outcome,[7],inactive
same,Potency,[8],inactive
same,Potency,[9],inactive
NS(=O)(=O)c1ccc(N2CCCCS2(=O)=O)cc1,Potency,[1],inactive
same,Potency,[2],inactive
same,Potency,[3],inactive
same,Potency,[4],inactive
same,outcome,[5],inactive
same,Potency,[6],inactive
same,outcome,[7],inactive
same,Potency,[8],inactive
same,Potency,[9],inactive
CCCOC(C(=O)OC1CCN(C)CC1)(c1ccccc1)c1ccccc1,Potency,[1],inactive
same,Potency,[10],inactive
same,Potency,[4],inactive
same,outcome,[5],inactive
same,Potency,[6],inactive
same,Potency,[9],23.7 µM (active)
CN1CCC(N(Cc2cccs2)c2ccccc2)CC1,Potency,[1],inactive
same,Potency,[2],23.7 µM (active)
same,Potency,[3],15 µM (active)
same,Potency,[4],inactive
same,outcome,[5],inactive
O=[N+]([O-])c1cccc(S(=O)(=O)O)c1,Potency,[1],inactive
same,Potency,[10],inactive
same,Potency,[4],inactive
same,Potency,[6],inactive
same,Potency,[9],inactive
CCOC(=O)NCCOc1ccc(Oc2ccccc2)cc1,Potency,[1],inactive
same,Potency,[10],17.2 µM (active)
same,Potency,[4],inactive
same,outcome,[5],inactive
same,Potency,[6],inactive
same,outcome,[7],inactive
same,Potency,[8],inactive
C=C1[C@H]2CC[C@@H]3[C@H]2C(C)(C)CCC[C@]13C,Potency,[1],inactive
same,Potency,[10],inactive
same,Potency,[4],inactive
same,Potency,[6],inactive
same,outcome,[7],inactive
same,Potency,[8],inactive
same,Potency,[9],inactive
CCCCNc1ccc(C(=O)OCCOCCOCCOCCOCCOCCOCCOCCOCCOC)cc1,Potency,[1],inactive
same,Potency,[10],inactive
same,Potency,[4],inactive
same,outcome,[5],inactive
same,Potency,[6],inactive
same,outcome,[7],inactive
same,Potency,[8],inactive
same,Potency,[9],inactive
CC(CSC(=O)c1ccccc1)C(=O)N1C[C@@H](Sc2ccccc2)C[C@H]1C(=O)O (some centres undefined),activation,[1],-0.419% [at 19 µM]
same,"activity change, negative = cytotoxicity",[2],-8.73% [at 18.9 µM]
same,"activity change, negative = cytotoxicity",[3],-1.53% [at 19 µM]
same,"viability change, negative = cytotoxic",[4],-6.88% [at 15.8 µM]
same,"activity change, negative = cytotoxicity",[5],4% [at 15.8 µM]
same,activation,[6],0.21% [at 15.8 µM]
same,"activity, negative = inhibition",[7],-5.47% [at 10.5 µM]
same,activation,[8],-0.201% [at 11.8 µM]
same,"activity change, negative = cytotoxicity",[9],14.3% [at 19 µM]
CCOc1ccc(N=Nc2ccc(/C=C/c3ccc(N=Nc4ccc(OCC)cc4)cc3S(=O)(=O)O)c(S(=O)(=O)O)c2)cc1,Potency,[1],inactive
same,Potency,[2],inactive
same,Potency,[3],inactive
same,Potency,[4],inactive
same,outcome,[5],inactive
same,Potency,[6],inactive
same,outcome,[7],inactive
same,Potency,[8],inactive
same,Potency,[9],47.8 µM (active)
O=C1CCCCCCCCCCCC(=O)OCCO1,Potency,[1],inactive
same,Potency,[10],inactive
same,Potency,[4],inactive
same,Potency,[6],inactive
same,outcome,[7],inactive
same,Potency,[8],inactive
same,Potency,[9],inactive
CC(C)C[C@H]1C(=O)N2CCC[C@H]2[C@]2(O)O[C@](NC(=O)[C@@H]3C=C4c5cccc6[nH]c(Br)c(c56)C[C@H]4N(C)C3)(C(C)C)C(=O)N12,Potency,[1],inactive
same,Potency,[10],inactive
same,Potency,[4],inactive
same,outcome,[5],inactive
same,outcome,[7],inactive
same,Potency,[8],inactive
